# From PubChem BioAssay (Tox21)
# Values joined by “and” are separate entries in the source; they are usually repeats but may differ in a detail not shown here. Identical values can stand only once. Inconclusive results are not listed. Active and inactive are the calls of the source. Calls follow the shape of the full dose curve.
# Biological target: Acetylcholinesterase (Homo sapiens) (UniProt P22303)
# Experiment: Acetylcholinesterase (AChE) small molecule antagonists: colormetric cell-based qHTS assay (AID 1347395); also: nearly all actives have a fitted effect of over 30% in size
# Details: SH-SY5Y cells AChE activity, colorimetric (Ellman); series mostly up to 115 µM; activity, negative = inhibition: at the top concentration
# Summary of the method: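 SH-SY5Y cells; cpd 30 min 37 C; + DTNB/acetylthiocholine, 90 min 37 C; colorimetric thiocholine read; qHTS.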
# % is scaled to controls: 0 for no effect and ±100 for the full control effect; potency is read from the fitted curve at half-maximal effect.
# Chain of Acetylcholinesterase (Homo sapiens) (P22303 whole entry, looked up): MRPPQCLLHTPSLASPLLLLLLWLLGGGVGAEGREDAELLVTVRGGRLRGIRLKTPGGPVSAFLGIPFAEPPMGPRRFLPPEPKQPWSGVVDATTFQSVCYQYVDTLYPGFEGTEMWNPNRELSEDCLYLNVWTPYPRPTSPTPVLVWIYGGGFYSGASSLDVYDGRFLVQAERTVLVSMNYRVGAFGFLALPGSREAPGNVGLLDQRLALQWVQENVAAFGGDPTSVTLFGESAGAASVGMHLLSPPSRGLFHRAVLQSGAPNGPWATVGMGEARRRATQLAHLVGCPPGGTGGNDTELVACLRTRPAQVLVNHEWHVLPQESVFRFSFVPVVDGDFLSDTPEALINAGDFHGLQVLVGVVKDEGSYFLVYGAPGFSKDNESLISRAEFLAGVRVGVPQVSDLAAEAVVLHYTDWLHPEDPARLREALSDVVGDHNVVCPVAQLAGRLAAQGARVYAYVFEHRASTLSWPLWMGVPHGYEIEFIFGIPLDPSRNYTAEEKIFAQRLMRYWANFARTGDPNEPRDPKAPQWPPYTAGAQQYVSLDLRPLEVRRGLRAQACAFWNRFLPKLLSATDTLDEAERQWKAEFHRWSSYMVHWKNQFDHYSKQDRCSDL
Compound,"activity, negative = inhibition",Potency
CC(CC(C)(C)C)CC(C)(C)CC(C)(C)C (stereo not given),2.39% [at 52.9 µM] (inactive),
CC(C)=CC1CC(C)CCO1 (stereo not given),-0.486% (inactive),
OC(CCCN1CCCCC1)(c1ccccc1)c1ccccc1,-0.0435% [at 52.9 µM] (inactive),
c1ccc2cnccc2c1,-3.13% (inactive),
CCCCC/C=C\C/C=C\CCCCCCCC(=O)OC,,inactive
COc1ccc(COC(C)=O)cc1,,inactive
CCCC(=O)OCCC(C)C,1.13% (inactive),
CC(=O)CC(=O)Nc1ccc(C)cc1C,0.21% (inactive),
CN1C(CSCC(F)(F)F)Nc2cc(Cl)c(S(N)(=O)=O)cc2S1(=O)=O (stereo not given),-5.52% [at 52.9 µM] (inactive),
CC(C)COC(=O)c1ccccc1,4.55% (inactive),
Cn1c(=O)c2c(ncn2CC2OCCO2)n(C)c1=O,-11.4% [at 52.9 µM] (inactive),
C[C@H]1C[C@H]2[C@@H]3CCC4=CC(=O)C=C[C@]4(C)[C@H]3C(=O)C[C@]2(C)[C@@]1(O)C(=O)CO,1.94% [at 52.9 µM] (inactive),
CCO[Si](CCCN=C=O)(OCC)OCC,1.16% (inactive),
CC/C=C\C/C=C\C/C=C\CCCCCCCC(=O)OCC,-0.405% (inactive),
CC(C)CCCC(C)N (stereo not given),-1.35% [at 52.9 µM] (inactive),
CC/C=C(\C)C=O,-0.495% (inactive),
CC(=O)C1(C)CC2=C(CCCC2(C)C)CC1C (stereo not given),,inactive
CC(C)=CCC1C(=O)N(c2ccccc2)N(c2ccccc2)C1=O,1.85% [at 52.9 µM] (inactive),
Cc1coc2ccccc2c1=O,-0.417% [at 52.9 µM] (inactive),
CCOC(=O)c1ccc(I)cc1,-0.824% (inactive),

Compound,"activity, negative = inhibition",Potency
Oc1ccccc1-c1nnco1,1.44% [at 52.9 µM] (inactive),
CCCCCCCC/C=C\CCCCCCCC(N)=O,-3.69% (inactive),
O=C(N[C@@H](Cc1ccccc1)[C@@H](O)C(=O)N1C[C@@H](O)[C@@H](O)C1)c1cc2cc(Cl)ccc2[nH]1,1.02% (inactive),
CN1C(=O)N(C)C(O)C1O (stereo not given),0.736% (inactive),
Cc1cccc(C)c1C,0.605% (inactive),
O=C(CC(C(=O)OC1CCCCC1)S(=O)(=O)O)OC1CCCCC1 (stereo not given),,inactive
CCC(C)(C)C1CCCCC1OC(C)=O (stereo not given),3.14% (inactive),
CC(=O)[C@H]1CC[C@H]2[C@@H]3C[C@H](C)C4=CC(=O)CC[C@]4(C)[C@H]3[C@@H](O)C[C@]12C,-0.617% [at 52.9 µM] (inactive),
C/C=C/C(=O)CCCC,1.37% (inactive),
c1ccc(Cc2ccccc2)cc1,-0.0931% (inactive),
C[C@]12CC[C@@H]3c4ccc(O)cc4C[C@@H](CCCCCCCCCS(=O)CCCC(F)(F)C(F)(F)F)[C@H]3[C@@H]1CC[C@@H]2O (stereo not given in full),,inactive
NS(=O)(=O)c1ccc(N2CCCCS2(=O)=O)cc1,0.421% [at 52.9 µM] (inactive),
CC(CNC1CCCCC1)OC(=O)c1ccccc1 (stereo not given),2.82% [at 52.9 µM] (inactive),
CCc1cc(Cl)c(OC)c(C(=O)NC[C@@H]2CCCN2CC)c1O,-0.199% [at 52.9 µM] (inactive),
CC(C)(O)C(=O)c1ccccc1,0.185% (inactive),
Clc1nc2ccccc2s1,1.5% (inactive),
CO[C@@H]1[C@@H](OC(N)=O)[C@@H](O)[C@H](Oc2ccc3c(O)c(NC(=O)c4ccc(O)c(CC=C(C)C)c4)c(=O)oc3c2C)OC1(C)C,-0.166% [at 52.9 µM] (inactive),
CCN=c1cc2oc3cc(NCC)c(C)cc3c(-c3ccccc3C(=O)OCC)c-2cc1C,,6.31 µM (active) and 8.94 µM (active)
CC1(C)OC(=O)NC1=O,,inactive
CC(C)(C)C(=O)C(=O)O,4.31% (inactive),

# Biological target: Acetylcholinesterase (Homo sapiens) (UniProt P22303)
# Experiment: Acetylcholinesterase (AChE) small molecule antagonists: enzyme-based qHTS assay (AID 1347397); also: nearly all actives have a fitted effect of over 55% in size
# Details: Potency: AChE enzyme activity inhibition; outcome: AChE enzyme activity inhibition; series mostly up to 115 µM; activity change, negative = inhibition: at the top concentration
# Summary of the method: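 Compound or DMSO vehicle was pin-transferred onto recombinant human AChE (50 mU/mL as dispensed) and left 30 min at room temperature. Acetylthiocholine with DTNB then started the reaction, read colorimetrically 10 min later.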
Compound,"activity change, negative = inhibition",Potency
CC(CC(C)(C)C)CC(C)(C)CC(C)(C)C (stereo not given),-0.358% [at 53 µM] (inactive),
CC(C)=CC1CC(C)CCO1 (stereo not given),0.8% (inactive),
OC(CCCN1CCCCC1)(c1ccccc1)c1ccccc1,0.727% [at 53 µM] (inactive),
c1ccc2cnccc2c1,-0.275% (inactive),
CCCCC/C=C\C/C=C\CCCCCCCC(=O)OC,,inactive
COc1ccc(COC(C)=O)cc1,,inactive
CCCC(=O)OCCC(C)C,0.79% (inactive),
CC(=O)CC(=O)Nc1ccc(C)cc1C,-0.333% (inactive),
CN1C(CSCC(F)(F)F)Nc2cc(Cl)c(S(N)(=O)=O)cc2S1(=O)=O (stereo not given),-2.71% [at 53 µM] (inactive),
CC(C)COC(=O)c1ccccc1,-2.19% (inactive),
Cn1c(=O)c2c(ncn2CC2OCCO2)n(C)c1=O,0.312% [at 53 µM] (inactive),
C[C@H]1C[C@H]2[C@@H]3CCC4=CC(=O)C=C[C@]4(C)[C@H]3C(=O)C[C@]2(C)[C@@]1(O)C(=O)CO,0.125% [at 53 µM] (inactive),
CCO[Si](CCCN=C=O)(OCC)OCC,1.56% (inactive),
CC/C=C\C/C=C\C/C=C\CCCCCCCC(=O)OCC,-0.804% (inactive),
CC(C)CCCC(C)N (stereo not given),0.543% [at 53 µM] (inactive),
CC/C=C(\C)C=O,1.5% (inactive),
CC(=O)C1(C)CC2=C(CCCC2(C)C)CC1C (stereo not given),,inactive
CC(C)=CCC1C(=O)N(c2ccccc2)N(c2ccccc2)C1=O,0.135% [at 53 µM] (inactive),
Cc1coc2ccccc2c1=O,-0.276% [at 53 µM] (inactive),
CCOC(=O)c1ccc(I)cc1,1.19% (inactive),

Compound,"activity change, negative = inhibition",Potency
Oc1ccccc1-c1nnco1,0.763% [at 53 µM] (inactive),
CCCCCCCC/C=C\CCCCCCCC(N)=O,-1.08% (inactive),
O=C(N[C@@H](Cc1ccccc1)[C@@H](O)C(=O)N1C[C@@H](O)[C@@H](O)C1)c1cc2cc(Cl)ccc2[nH]1,0.0712% (inactive),
CN1C(=O)N(C)C(O)C1O (stereo not given),-2.21% (inactive),
Cc1cccc(C)c1C,-0.403% (inactive),
O=C(CC(C(=O)OC1CCCCC1)S(=O)(=O)O)OC1CCCCC1 (stereo not given),,inactive
CCC(C)(C)C1CCCCC1OC(C)=O (stereo not given),-0.387% (inactive),
CC(=O)[C@H]1CC[C@H]2[C@@H]3C[C@H](C)C4=CC(=O)CC[C@]4(C)[C@H]3[C@@H](O)C[C@]12C,-1.11% [at 53 µM] (inactive),
C/C=C/C(=O)CCCC,-0.21% (inactive),
c1ccc(Cc2ccccc2)cc1,0.508% (inactive),
C[C@]12CC[C@@H]3c4ccc(O)cc4C[C@@H](CCCCCCCCCS(=O)CCCC(F)(F)C(F)(F)F)[C@H]3[C@@H]1CC[C@@H]2O (stereo not given in full),,inactive
NS(=O)(=O)c1ccc(N2CCCCS2(=O)=O)cc1,-0.836% [at 53 µM] (inactive),
CC(CNC1CCCCC1)OC(=O)c1ccccc1 (stereo not given),2.63% [at 53 µM] (inactive),
CCc1cc(Cl)c(OC)c(C(=O)NC[C@@H]2CCCN2CC)c1O,0.851% [at 53 µM] (inactive),
CC(C)(O)C(=O)c1ccccc1,1.03% (inactive),
Clc1nc2ccccc2s1,0.545% (inactive),
CO[C@@H]1[C@@H](OC(N)=O)[C@@H](O)[C@H](Oc2ccc3c(O)c(NC(=O)c4ccc(O)c(CC=C(C)C)c4)c(=O)oc3c2C)OC1(C)C,0.244% [at 53 µM] (inactive),
CCN=c1cc2oc3cc(NCC)c(C)cc3c(-c3ccccc3C(=O)OCC)c-2cc1C,,17.8 µM (active)
CC1(C)OC(=O)NC1=O,,inactive
CC(C)(C)C(=O)C(=O)O,0.581% (inactive),
